High-throughput results from PubChem BioAssay.
FMDV inh: High Throughput Screening for Foot and Mouth Disease Virus Antivirals; FMDV antiviral cell-based qHTS; Potency, µM (highest dose often 57.9 µM), hits mostly inhibitors; 410,000 compounds, 1.2% hits; AID 1159524, 2015; calls by dose curve; tested in HEK293T cells; note: read-out not given here; nearly all actives have a fitted effect of over 45% in size
MARV entry inh: qHTS for inhibitors of binding or entry into cells for Marburg Virus; Marburg virus pseudotyped entry inhibition, cell reporter; 300,000 compounds, 1.8% hits; Potency, µM (series often up to 37.8 µM), usual class: inhibitors; calls by dose curve; tested in HEK293 cells
VACV Venus inh: qHTS for Stage-Specific Inhibitors of Vaccinia Orthopoxvirus: Venus Reporter Primary qHTS; 330,000 compounds, 0.46% hits; Vaccinia virus Venus reporter expression, fluorescence; AID 720580, 2013; Potency, µM (titrated, usually from 36.5 µM), usual class: inhibitors; calls by dose curve; tested in A549 cells; note: nearly all actives have a fitted effect of over 30% in size
VACV mCherry inh: qHTS for Stage-Specific Inhibitors of Vaccinia Orthopoxvirus: mCherry Reporter Primary qHTS | Potency, µM (doses to about 36.5 µM), actives largely listed as inhibitors | Vaccinia virus mCherry reporter infection, fluorescence | 310,000 compounds, 0.63% hits; calls by dose curve; tested in A549 cells; note: nearly all actives have a fitted effect of over 35% in size
Lassa entry inh: qHTS for Inhibitors of binding or entry into cells for Lassa Virus. Lassa virus pseudotype entry inhibition, cell reporter. Potency, µM (series often up to 37.9 µM), hits mostly inhibitors. 300,000 compounds, 1.2% hits; calls by dose curve; tested in HEK293 cells; note: nearly all actives have a fitted effect of over 50% in size
HCMV inh: qHTS Assay for inhibitors of the human cytomegalovirus (HCMV); HFF cells, HCMV-luciferase reporter, 72 h; active compounds read low; activity change, negative = inhibition, % at 57.5 µM; 410,000 compounds, 4.5% hits; AID 1259415, 2018; in the data active = activity change below about -60%; inconclusive = no clear call, values can overlap the other calls; inactive = above about -39%
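Cell-based, HFFs, 1000 cells/well, 16 h 37C; cpds in DMSO + HCMV-luc, MOI 1 PFU/cell; 72 h 37C; OneGlo luminescence after 5 min RT; norm. to buffer vs Salinomycin 10uM.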
Each line names hits and unclear results; the compound was inactive in the other large screens; ! = repeats disagree. This is a sample that favours compounds with a hit; in the whole collection about 6.5% have one here.

CCOC(=O)c1cc(NC(=O)Nc2cc(C)ccn2)c(C)nc1C	HCMV inh -65
N#Cc1ccccc1Sc1ccccc1C(=O)Nc1ccc2ccccc2c1	VACV mCherry inh inconclusive (no result: MARV entry inh, Lassa entry inh)
COc1ccccc1CN1CCOc2ccc(CN3CCCCC3CO)cc2C1 (centres undefined)	none (no result: MARV entry inh, Lassa entry inh, HCMV inh)
CC1=NNC(=O)/C1=C\c1cn(-c2ccccc2)nc1-c1cccs1	FMDV inh 10µM, Lassa entry inh inconclusive, HCMV inh -100 (no result: VACV Venus inh, VACV mCherry inh)
CCOC(=O)c1ccc2nc(NC(=O)c3cccs3)sc2c1	MARV entry inh 4.47µM, VACV mCherry inh inconclusive, Lassa entry inh inconclusive
COc1ccc([C@]23Cc4c(ccc5ccccc45)[C@H](O2)c2c(cc(-c4ccccc4)oc2=O)O3)cc1	none (no result: FMDV inh, VACV Venus inh, VACV mCherry inh, Lassa entry inh, HCMV inh)
OC1(CNCc2cn[nH]c2-c2cc3ccccc3o2)CCCCC1	MARV entry inh 7.9µM
NC(=O)Cc1nc(-c2ccc([N+](=O)[O-])cc2)cs1	HCMV inh -93
O=S(Cc1ccccc1)CC(O)(c1ccc(Cl)cc1)c1ccc(Cl)cc1 (centres undefined)	MARV entry inh inconclusive, HCMV inh -91.6 (no result: VACV Venus inh, VACV mCherry inh)
Cc1ccccc1N(C(=O)c1snc(C(N)=O)c1N)C(C(=O)NC1CCCC1)c1ccco1 (centres undefined)	VACV mCherry inh inconclusive, Lassa entry inh inconclusive
Cc1ccc(Nc2nc(NCc3ccco3)nc3nccnc23)c(C)c1	none (no result: FMDV inh, MARV entry inh, Lassa entry inh, HCMV inh)
O=S(=O)(c1cccc2cccnc12)N1CCc2ccccc21	HCMV inh -62.7 (no result: VACV mCherry inh)
CSc1ccc(C2c3[nH]c4ccccc4c3CCN2C(=O)CCc2ccccc2)cc1 (centres undefined)	Lassa entry inh 2.51µM, HCMV inh -79.2 (no result: MARV entry inh)
Cc1c(C(=O)N2CCC(C)CC2)c(S(=O)(=O)NCc2ccc(Br)cc2)c(C)n1C	none (no result: MARV entry inh)
COc1ccc(-c2[nH]ncc2Oc2ccccc2OC)c(O)c1	none (no result: VACV Venus inh, VACV mCherry inh)
COC(=O)C[C@@H]1CC[C@@H](NC(C)=O)[C@@H](CO)O1	none (no result: MARV entry inh, Lassa entry inh)
CC(=O)/C=C\c1cn(-c2ncc(C(F)(F)F)cc2Cl)c2ccccc12	FMDV inh 32µM, MARV entry inh inconclusive, Lassa entry inh inconclusive (no result: VACV mCherry inh)
CC(=O)c1c(C)[nH]c(C(=O)Nc2ccc(C)cn2)c1C	MARV entry inh 2µM, Lassa entry inh 2.06µM, HCMV inh inconclusive
Cc1ccc(-n2cc(CNCCc3cscn3)c(-c3ccc(F)cc3)n2)cc1	MARV entry inh 12.6µM, Lassa entry inh inconclusive
Cc1ccccc1NC1=C/C(=N\S(=O)(=O)c2ccc(C(=O)O)cc2)c2ccccc2C1=O	FMDV inh inconclusive, MARV entry inh 8.9µM, VACV Venus inh inconclusive, VACV mCherry inh 32µM, Lassa entry inh inconclusive
COC(=O)c1cc2ccsc2n1CC(=O)Nc1cc(Cl)ccc1OC	VACV Venus inh inconclusive, VACV mCherry inh inconclusive, HCMV inh -96.5 (no result: FMDV inh)
COCCn1c(C)cc(C2=NNC(=Nc3ccccc3F)SC2)c1C	FMDV inh inconclusive, MARV entry inh inconclusive, Lassa entry inh 2µM, HCMV inh -73.0
COc1ccc(/C=N/NC(=O)c2cc(OC)c(OC)c(OC)c2)cc1CN1CCc2cc(OC)c(OC)cc2C1C (centres undefined)	MARV entry inh 14µM
CN(C)CC/C=C1/c2ccccc2Sc2ccc(Cl)cc21	FMDV inh inconclusive, VACV Venus inh inconclusive (no result: MARV entry inh, Lassa entry inh)
O=C(CCCn1c2ccccc2c(=O)c2ccccc21)Nc1ccc(F)cc1Cl	none (no result: MARV entry inh)
COC(=O)c1ccc(COc2ccccc2/C=C(\C#N)C(=O)Nc2c(C)cc(C)cc2C)cc1	FMDV inh inconclusive, MARV entry inh inconclusive, Lassa entry inh inconclusive, HCMV inh -93
COc1ccc(NC(=O)CN2C(=O)C(c3ccc(C)cc3)=NC23CCCCCC3)cc1Cl	MARV entry inh inconclusive
Nc1ccc(S(=O)(=O)c2ccccc2)nc1	none (no result: MARV entry inh, Lassa entry inh)
Cn1c(=O)c(C#N)c(-c2ccc(F)cc2)c2cc(C(=O)c3cc(Cl)cc(Cl)c3O)cnc21	FMDV inh inconclusive, HCMV inh -61 (no result: MARV entry inh, VACV Venus inh, VACV mCherry inh, Lassa entry inh)
COc1ccc(C)cc1NC(=O)C1CCN(S(=O)(=O)c2ccc3c(c2)CCCN3C(C)=O)CC1	none (no result: MARV entry inh)
C[C@H]1C[C@H]2[C@@H]3CCC4=CC(=O)C=C[C@]4(C)[C@@]3(F)[C@@H](O)C[C@]2(C)[C@@]1(O)C(=O)CO	none (no result: MARV entry inh, Lassa entry inh)
O=C(CCl)N(C/C=C/c1ccccc1)c1ccc2c(c1)OCCO2	FMDV inh 25µM, Lassa entry inh inconclusive
COc1ccc(C2C(C#N)=C(C)NC3=C2S(=O)(=O)c2ccccc23)cc1 (centres undefined)	HCMV inh -107.9 (no result: VACV Venus inh, VACV mCherry inh)
COC(=O)[C@@H]1CC[C@H](C)[C@@H](c2ccc(C)cc2)N1C(=O)c1ccc(/C=N/OC[C@H]2O[C@H](c3ccccc3)C=C[C@@H]2Oc2ccc(OC)cc2)cc1	none (no result: FMDV inh, VACV Venus inh, VACV mCherry inh, Lassa entry inh, HCMV inh)
Cc1cc(C2=NNC(=Nc3ccccc3)SC2)c(C)n1C	none (no result: MARV entry inh, VACV Venus inh, VACV mCherry inh, Lassa entry inh)
CCOc1ccc(NC(=O)c2ccc(NC(=O)N3CCSc4ncccc43)cc2)cc1	FMDV inh 32µM, HCMV inh inconclusive (no result: MARV entry inh)
Cc1nc2ncnn2c(N2CCC(C(=O)NC3CCCC3)CC2)c1Cc1ccccc1	Lassa entry inh inconclusive (no result: VACV Venus inh, VACV mCherry inh)
COC(=O)c1cc2sc(Cl)cc2n1Cc1nc(-c2ccccc2C)oc1C	none (no result: Lassa entry inh)
CCCCOc1ccc(C(=O)Nc2ccc(N3CCN(C)CC3)cc2)cc1	none (no result: VACV mCherry inh)
O=C(COc1ccc([N+](=O)[O-])cc1)Nc1ccccc1N1CCCC1	FMDV inh inconclusive, HCMV inh -64 (no result: MARV entry inh, VACV Venus inh, VACV mCherry inh, Lassa entry inh)
CCOc1cc(C2C(C(=O)OC)=C(C)NC3=C2C(=O)c2ccccc23)ccc1OC (centres undefined)	none (no result: MARV entry inh)
O=C(CSc1nccn1Cc1ccc(F)cc1)NC1CCCCC1	none (no result: MARV entry inh, Lassa entry inh)
COc1ccc2sc(N(CCCN(C)C)C(=O)c3ccc(S(=O)(=O)N4CCc5ccccc5C4)cc3)nc2c1	FMDV inh 25.1µM, MARV entry inh inconclusive, VACV Venus inh 11.2µM, VACV mCherry inh inconclusive, Lassa entry inh 3.55µM, HCMV inh -97.6
Nc1c2c(nc3sc4c(c13)CCCC4)CCCC2	MARV entry inh inconclusive, VACV Venus inh inconclusive, HCMV inh -72
Nc1nc(N)c2c(ccc3nccc32)[nH]1	VACV Venus inh inconclusive, VACV mCherry inh inconclusive, HCMV inh -96 (no result: MARV entry inh, Lassa entry inh)
COc1cc(C2c3cc4c(cc3OC(C)(N3CCCC3)C2C)OCO4)cc(OC)c1OC (centres undefined)	MARV entry inh inconclusive, VACV Venus inh inconclusive, VACV mCherry inh inconclusive, Lassa entry inh inconclusive, HCMV inh -68
N#C/C(=C(/O)c1ccc([N+](=O)[O-])o1)c1nc2ccccc2[nH]1	HCMV inh -74 (no result: MARV entry inh, VACV Venus inh, VACV mCherry inh, Lassa entry inh)
COc1ccccc1NNC(=O)c1cc(C(C)(C)C)nn1Cc1ccccc1	MARV entry inh inconclusive, Lassa entry inh inconclusive
